Where “and” joins values, the source holds several entries; their conditions need not be identical. Identical values can stand only once. Out of some 5,500 compounds screened, about 2,000 (36%) were called active. Another 18% or so got no clear call; they are omitted. No stated cut-off is given here; in the data, active means normalized growth mostly below about 0.91 (no sharp cut-off); inconclusive means no clear call, values can overlap the other calls; inactive means mostly above about 0.92. Some of the results follow.
Experiment: chemical genetic growth profiling, strain panel (AID 1159580);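 further: tested at 20 µM; growth read once vehicle control cultures reached saturation at 30 °C; 1 = growth at the plate median or of vehicle wells; lower values mean less growth of the strain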
Settings: growth OD

Measured: normalized growth

CN(C)CCCN1c2ccccc2CCc2ccc(Cl)cc21
inactive: S. cerevisiae deletion strains, locus YJR066W, strain TOR1, hits give low values 0.923 | S. cerevisiae deletion strains, locus YKL009W, strain mrt4, hits give low values 0.971 | S. cerevisiae deletion strains, locus YKL068W, hits give low values 0.991 | S. cerevisiae deletion strains, locus YKL085W, strain MDH1 (second series), hits give low values 0.994 | S. cerevisiae deletion strains, locus YKL085W, strain MDH1, hits give low values 0.994 | S. cerevisiae deletion strains, locus YKL160W, strain elf1, hits give low values 0.993 | S. cerevisiae deletion strains, locus YKL190W, strain CNB1, hits give low values 0.953 | S. cerevisiae deletion strains, locus YKR026C, strain gcn3, hits give low values 1.01 | S. cerevisiae deletion strains, locus YKR091W, strain srl3, hits give low values 1 | S. cerevisiae deletion strains, locus YLL001W, strain dnm1, hits give low values 1.01 | S. cerevisiae deletion strains, locus YLL026W, hits give low values 0.982 | S. cerevisiae deletion strains, locus YLL041C, strain sdh2, hits give low values 1 | S. cerevisiae deletion strains, locus YLR027C, strain aat2, hits give low values 0.996 | S. cerevisiae deletion strains, locus YLR058C, strain SHM2, hits give low values 0.946 | S. cerevisiae deletion strains, locus YLR102C, strain apc9, hits give low values 0.995 | S. cerevisiae deletion strains, locus YLR113W, strain HOG1, hits give low values 0.983 | S. cerevisiae deletion strains, locus YLR221C, strain rsa3, hits give low values 0.999 | S. cerevisiae deletion strains, locus YLR258W, strain gsy2, hits give low values 0.961 | S. cerevisiae deletion strains, locus YLR262C, strain YPT6 (second series), hits give low values 1.14 | S. cerevisiae deletion strains, locus YLR262C, strain YPT6, hits give low values 1.33 | S. cerevisiae deletion strains, locus YLR268W, strain sec22, hits give low values 0.961 | S. cerevisiae deletion strains, locus YLR320W, strain mms22, hits give low values 1 | S. cerevisiae deletion strains, locus YLR330W, strain CHS5, hits give low values 0.996 | S. cerevisiae deletion strains, locus YLR342W, strain FKS1, hits give low values 0.998 | S. cerevisiae deletion strains, locus YLR357W, strain rsc2, hits give low values 0.974 | S. cerevisiae deletion strains, locus YLR370C, strain arc18, hits give low values 0.993 | S. cerevisiae deletion strains, locus YLR371W, strain rom2, hits give low values 0.984 | S. cerevisiae deletion strains, locus YLR384C, strain iki3, hits give low values 1 | S. cerevisiae deletion strains, locus YML016C, strain PPZ1, hits give low values 0.978 | S. cerevisiae deletion strains, locus YML032C, strain rad52, hits give low values 0.967 | S. cerevisiae deletion strains, locus YML120C, strain ndi1, hits give low values 0.986 | S. cerevisiae deletion strains, locus YML124C, strain tub3, hits give low values 0.989 | S. cerevisiae deletion strains, locus YMR058W, strain fet3, hits give low values 0.966 | S. cerevisiae deletion strains, locus YMR078C, strain ctf18, hits give low values 0.989 | S. cerevisiae deletion strains, locus YMR125W, strain sto1, hits give low values 0.962 | S. cerevisiae deletion strains, locus YMR129W, hits give low values 1 | S. cerevisiae deletion strains, locus YMR205C, strain PFK2, hits give low values 0.979 | S. cerevisiae deletion strains, locus YMR223W, strain ubp8, hits give low values 0.934 | S. cerevisiae deletion strains, locus YMR231W, strain pep5, hits give low values 0.999 | S. cerevisiae deletion strains, locus YMR263W, strain SAP30, hits give low values 0.892 and 1.04 | S. cerevisiae deletion strains, locus YMR307W, strain GAS1, hits give low values 0.726 | S. cerevisiae deletion strains, locus YNL067W, strain RPL9B, hits give low values 0.924 | S. cerevisiae deletion strains, locus YNL071W, strain lat1, hits give low values 1.01 | S. cerevisiae deletion strains, locus YNL175C, strain NOP13, hits give low values 1.07 | S. cerevisiae deletion strains, locus YNL183C, strain NPR1, hits give low values 0.934 | S. cerevisiae deletion strains, locus YNL224C, strain SQS1, hits give low values 1.04 | S. cerevisiae deletion strains, locus YNL233W, strain BNI4, hits give low values 0.877 | S. cerevisiae deletion strains, locus YNL248C, strain rpa49, hits give low values 0.983 | S. cerevisiae deletion strains, locus YNL250W, strain rad50, hits give low values 0.996 | S. cerevisiae deletion strains, locus YNL271C, strain bni1, hits give low values 0.993 | S. cerevisiae deletion strains, locus YNL298W, strain CLA4, hits give low values 0.999 | S. cerevisiae deletion strains, locus YNL307C, strain MCK1, hits give low values 0.961 | S. cerevisiae deletion strains, locus YNL322C, strain KRE1 (second series), hits give low values 1.01 | S. cerevisiae deletion strains, locus YNL322C, strain KRE1, hits give low values 0.988 and 0.981 | S. cerevisiae deletion strains, locus YNR049C, strain mso1, hits give low values 1.01 | S. cerevisiae deletion strains, locus YNR052C, strain pop2, hits give low values 0.935 | S. cerevisiae deletion strains, locus YOL012C, strain htz1 1.42 | S. cerevisiae deletion strains, locus YOL147C, strain pex11, hits give low values 0.989 | S. cerevisiae deletion strains, locus YOR001W, strain rrp6, hits give low values 0.982 | S. cerevisiae deletion strains, locus YOR069W, strain VPS5, hits give low values 0.984 | S. cerevisiae deletion strains, locus YOR070C, strain gyp1, hits give low values 0.99 | S. cerevisiae deletion strains, locus YOR080W, strain dia2, hits give low values 1 | S. cerevisiae deletion strains, locus YOR083W, strain WHI5 (second series), hits give low values 1.1 | S. cerevisiae deletion strains, locus YOR083W, strain WHI5, hits give low values 0.985 | S. cerevisiae deletion strains, locus YOR136W, strain idh2, hits give low values 1.01 | S. cerevisiae deletion strains, locus YOR144C, strain elg1, hits give low values 0.991 | S. cerevisiae deletion strains, locus YOR184W, strain ser1, hits give low values 0.96 | S. cerevisiae deletion strains, locus YOR231W, strain MKK1, hits give low values 0.999 | S. cerevisiae deletion strains, locus YOR265W, strain rbl2, hits give low values 1 | S. cerevisiae deletion strains, locus YOR290C, strain snf2, hits give low values 0.903 | S. cerevisiae deletion strains, locus YOR316C, strain cot1, hits give low values 0.977 | S. cerevisiae deletion strains, locus YPL051W, strain arl3, hits give low values 0.989 | S. cerevisiae deletion strains, locus YPL078C, strain atp4, hits give low values 0.987 | S. cerevisiae deletion strains, locus YPL106C, strain sse1, hits give low values 1.02 | S. cerevisiae deletion strains, locus YPL240C, strain hsp82, hits give low values 0.99 | S. cerevisiae deletion strains, locus YPL241C, strain CIN2, hits give low values 0.986 and 0.999 | S. cerevisiae deletion strains, locus YPL256C, strain CLN2, hits give low values 1.02 | S. cerevisiae deletion strains, locus YPR119W, strain clb2, hits give low values 0.993 | S. cerevisiae deletion strains, locus YPR141C, strain kar3, hits give low values 0.99 | S. cerevisiae deletion strains, locus YPR167C, strain met16, hits give low values 0.986 | S. cerevisiae deletion strains, strain wtn01, hits give low values 0.928 | S. cerevisiae strains, strain wild type, hits give low values 0.902
active: S. cerevisiae deletion strains, locus YKR001C, strain vps1, hits give low values 0.644 | S. cerevisiae deletion strains, locus YLR039C, strain RIC1, hits give low values 1.35 [resistant] | S. cerevisiae deletion strains, locus YLR342W, strain FKS1 (second series), hits give low values 0.615 | S. cerevisiae deletion strains, locus YLR418C, strain cdc73, hits give low values 0.64 | S. cerevisiae deletion strains, locus YNL209W, strain ssb2, hits give low values 0.926 | S. cerevisiae deletion strains, locus YOL006C, strain TOP1, hits give low values 0.311 | S. cerevisiae deletion strains, locus YOR061W, strain CKA2, hits give low values 0.847 | S. cerevisiae deletion strains, locus YOR106W, strain vam3, hits give low values 0.846 | S. cerevisiae deletion strains, locus YOR270C, strain vph1, hits give low values 0.567 | S. cerevisiae deletion strains, locus YPR163C, strain tif3, hits give low values 0.728

Reference: PubChem BioAssay AID1159580 (chemical genetic matrix, 2015)
